From PubChem BioAssay AID1347076 (National Center for Advancing Translational Sciences (NCATS), 2019) come the findings set out here.

The structures appear in SMILES notation. In all, about 400,000 compounds went through this assay and about 13,000 (3.2%) were called active. Entries that show only a call come without a potency. About 18% were inconclusive and are not listed. The call rests on the fitted dose curve; in most records, active means well fitted cell-killing curve with a large enough effect; inconclusive means small, poorly fitted or top-dose-only effect, or effect the other way; inactive means flat fitted curve, though single readings scatter. For the sample, actives were picked, then their nearest neighbours and some compounds at random.
Potency means the concentration at half of the fitted maximal effect.

A short description of the experiment: qHTS assay for MDR1-selective chemotherapeutics: Primary screen using the drug-selected MDR subline cells KB-V1. Further: nearly all actives have a fitted effect of over 60% in size. The following applies: KB-V1 MDR cells viability, CellTiter-Glo, 72 h; series mostly up to 46.1 µM. Summed up:
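KB-V1, DMEM (no phenol red) + 10% FBS; cpd pin-transferred, titration series; 72 h, 37 degrees C; CellTiter-Glo, luminescence. Data normalized, curve-fit.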
As to `CCN(CC)C(=O)C(C)N1c2cccc3cccc(c23)S1(=O)=O` (stereo unspecified), the Potency result is “inactive”. As for `CCOc1ccccc1N(CC)C(=O)Nc1cn(C)c(=O)c2ccccc12`, the Potency result is “inactive”. Take `Clc1ccccc1SCc1nc2ccccc2[nH]1`: the Potency is 20.6 µM (active). Regarding `CSc1nc2ccc(S(=O)(=O)N3CCc4ccccc43)cc2s1`, the Potency is 3.66 µM (active). Turning to `Cn1c(=O)[nH]c(=O)c2c1nc(Br)n2CCCCSc1nc2ccccc2o1`, the Potency result was “inactive”. On to `Nc1cccc(CCc2nc3ccccc3[nH]2)c1`, for which the Potency entry was “inactive”.

On to `Cc1ccc(CN2CC(N3CCC(Cc4ccccc4)CC3)CS2(=O)=O)cc1` (stereo unspecified), for which the Potency entry is “inactive”.

As for `Cc1ccc(C(=O)NCCNC(=O)c2cnccn2)cc1`, the Potency result is “inactive”.

Regarding `CCOC(=O)[C@]12CCC=C1N(Cc1cccc3ccccc13)C(=O)[C@H](CC(=O)NCc1cccc(C(F)(F)F)c1)C2`, the Potency was 20.6 µM (active). The result for `CCOC(=O)C1(C)CCCN(C(=O)c2ccc(F)c(Cl)c2)C1` (stereo unspecified) reads “inactive”; that for `CC(C)(C)C(=O)c1c(N)[nH]c(C(=O)c2ccccc2)c1-c1ccc(F)cc1`, “inactive”; that for `CCOC(=O)C1CCC(CN(Cc2ccc(OC)cc2)S(=O)(=O)c2ccc(F)c(C(=O)Nc3cc(C)ccc3C)c2)CC1` (stereo unspecified), “inactive”.

Take `COc1cc(NC(=O)C2=C(C)OCCS2)c(Cl)cc1C(=O)NCCCN1CCCC(C)C1` (stereo unspecified): the Potency entry was “inactive”. For the compound `CCOC(=O)CSc1nnc(-c2cccc(Br)c2)o1`, the Potency result was “inactive”. Regarding `CCCCc1ccc(S(=O)(=O)NC(=O)C2(C)CCN2C(=O)c2ccccc2)cc1` (stereo unspecified), the Potency result is “inactive”. The result for `CCCNC(=O)C1(C)CCCN(Cc2cccc(C(F)(F)F)c2)C1` (stereo unspecified) reads “inactive”; that for `CC(OC(=O)c1ccc([N+](=O)[O-])cc1)C(=O)NCC1CCCCC1` (stereo unspecified), “inactive”; that for `COc1ccc(C(=O)NCc2nnc(SCCOc3ccccc3)n2C)cc1`, “inactive”. As for `CCCn1nc(NS(=O)(=O)c2ccc(F)cc2)c2cc3ccccc3nc21`, the entry is “inactive”; as for `COc1ccc(CCC(=O)Nc2ccc(Cl)c(S(=O)(=O)N3CCOCC3)c2)cc1OC`, 16.4 µM (active). The result for `CCc1ccc(NC(=O)c2nn(-c3ccc(C)cc3)c(=O)n(C)c2=O)cc1` reads “inactive”; that for `COc1cccc(Cn2c(SCc3ccc(C(=O)N4CCC(C)CC4)cc3)nc3ccncc32)c1`, “inactive”. On to `c1ccc2c(CSCc3nc4ccccc4[nH]3)cccc2c1`, for which the Potency is 20.6 µM (active).

On to `COc1ccc(C)cc1S(=O)(=O)NC1CCCCC1`, for which the Potency result is “inactive”.

In the case of `CCc1nc(N2CCN(C(C)=O)CC2)c2c3c(sc2n1)CCCC3`, the Potency result is “inactive”. The result for `COc1ccccc1N=Cc1c(O)c2ccccc2oc1=O` reads “inactive”; that for `O=C(NCc1ccccc1Cl)c1csc([C@@H]2O[C@H](CO)[C@@H](O)[C@H]2O)n1`, “inactive”; that for `COc1cccc(CNC(=O)c2cccnc2Sc2ccc(Cl)cc2)c1`, “inactive”. For the compound `CN(c1ccccc1)S(=O)(=O)c1ccc(NC(=O)COc2ccccc2)cc1`, the Potency entry was “inactive”.

As to `Cn1ncc(Br)c1C(=O)NCc1cccs1`, the Potency result was “inactive”.

On to `Clc1ccccc1CSc1nncn2c1cc1occc12`, for which the Potency entry is “inactive”. The result for `O=C(CNC(=O)c1cc2c(s1)CCC2)Nc1ccccc1Br` reads 18.4 µM (active); that for `CCOC(=O)c1c(C)[nH]c(C)c1C(=O)COC(=O)/C=C/c1cccc([N+](=O)[O-])c1`, “inactive”. As for `COc1ccc(C(C(O)C(=O)c2c[nH]c3ccccc23)N2CCN(c3ccccc3)CC2)cc1` (stereo unspecified), the entry is “inactive”.

As for `COc1ccc(NS(=O)(=O)c2cc(C(=O)Nc3ccccc3C(=O)O)ccc2C)cc1`, the Potency result is “inactive”. The result for `COc1ccc(CCNC(=O)COC(=O)/C=C/c2cccs2)cc1OC` reads “inactive”; that for `Oc1c(CN2CCCC2)cc(COCc2ccccc2)c2cccnc12`, 20.6 µM (active).

On to `COC(=O)c1ccccc1SC1CC(=O)N(c2cccc(C)c2)C1=O` (stereo unspecified), for which the Potency entry is “inactive”.

`Cc1[nH]c2c(C(=O)N3CCCC(CCC(=O)NCc4ccccc4F)C3)cccc2c1C` (stereo unspecified): the Potency is 16.4 µM (active). For `Cc1ccc(-c2nc(=N)sn2Cc2ccccc2)cc1`, the Potency entry is “inactive”. As for `Cc1ccc(C(=O)NC2CCN(C(=O)Nc3ccc(F)cc3)CC2)cc1`, the entry is “inactive”; as for `CC1CCN(C(=O)CSc2nnc(-c3ccco3)n2N)CC1`, “inactive”; as for `CC(C)c1ccc(-c2noc(C3CCCN(S(C)(=O)=O)C3)n2)cc1` (stereo unspecified), 18.4 µM (active). The result for `Cn1c(=O)c2c(SCC(=O)NCC3CCCO3)nc(-c3ccccc3F)nc2n(C)c1=O` (stereo unspecified) reads “inactive”; that for `COc1ccc(OCCCn2c(C)nc3cc(C)c(C)cc32)cc1`, “inactive”; that for `C/C(=N\N)c1c(-c2ccccc2)c2cc(Br)ccc2[nH]c1=O`, “inactive”.

For `CN(Cc1ccccc1)C(=O)c1cn(C)c2ccc(S(=O)(=O)N3CCCCC3)cc2c1=O`, the Potency entry is “inactive”.

`CN(CCC#N)c1ccc(C=O)cc1`: the Potency result was “inactive”. As for `C=CCC[C@H](CCCCC)OC(=O)/C=C/[C@H](O)[C@@H](O)C[C@@H](O)CC=C`, the entry is “inactive”; as for `COc1ccc(NS(=O)(=O)c2ccc(C(=O)Nc3c(C)n(C)n(-c4ccccc4)c3=O)cc2)cc1`, “inactive”. As for `Oc1ccccc1N1CCN(c2ncnc3sc(-c4ccccc4)cc23)CC1`, the entry is “inactive”. The result for `O=C(COc1ccc2oc3c(c2c1)CCCC3)Nc1ccccn1` reads “inactive”.

With `CCC(O)CNc1nc(-n2nc(C)cc2C)nc2sc3c(c12)CC(C)(C)OC3` (stereo unspecified), the Potency was 2.59 µM (active).

As for `COc1cc(C(=O)OCCCN2CCOCC2)cc(OC)c1OC`, the Potency entry is “inactive”. For the compound `Cc1cc2nc(C)n(CCCNC(=O)Nc3ccccc3)c2cc1C`, the Potency was 23.1 µM (active).

For `COc1cccc(NC(=O)C2CCN(c3cc(C)nc4c(-c5ccc(Cl)cc5)c(C)nn34)CC2)c1`, the Potency result was “inactive”. In the case of `CC(=O)Nc1cccc(-c2csc(Nc3cccc(C)n3)n2)c1`, the Potency was 20.6 µM (active). The result for `COc1c(Cl)cc(Cl)cc1C(=O)Nc1cccc2cccnc12` reads “inactive”. The result for `Cc1c(NS(=O)(=O)c2ccc(Cl)cc2)c(=O)n(-c2ccccc2)n1C` reads “inactive”; that for `CNCC(O)CN1CCN(c2ccccc2OC)CC1` (stereo unspecified), “inactive”; that for `CC(C)c1ccc(NC(=O)Cn2c3ncccc3c(=O)n2-c2ccccc2)cc1`, “inactive”. The result for `O=C(Nc1nnc(-c2ccc(Cl)cc2)o1)c1ccccc1Br` reads 6.51 µM (active); that for `CCOC(=O)c1c(-c2ccc(-c3ccccc3)cc2)csc1NC(=O)CCC(=O)O`, “inactive”.

As for `COc1ccccc1C(=O)NC(=S)Nc1ccc(N2CCOCC2)cc1`, the Potency entry was “inactive”. `CC1CCCC(NC(=O)COC(=O)c2ccccc2C(=O)N(C)C2CCCCC2)C1C` (stereo unspecified): the Potency result is “inactive”. The result for `Cc1nccn1-c1ccc(NC(=O)[C@H]2O[C@@H](n3cnc4c(N)ncnc43)[C@H](O)[C@@H]2O)cc1` reads “inactive”; that for `CS(=O)(=O)Nc1ccc(C(=O)N2CCCC2)cc1`, “inactive”.

Turning to `COC(=O)c1cc(NC(=O)c2ccco2)ccc1N1CCOCC1`, the Potency entry is “inactive”. As for `Cc1c(C(=O)NCc2ccccc2)cnn1-c1ccccc1`, the entry is “inactive”. In the case of `CN1OC[C@@H]2CN(C(=O)c3ccc(-c4ccccc4)cc3)[C@H](c3ccc(-c4cccc(F)c4)cc3)C[C@@H]21`, the Potency result is “inactive”. `CNC(=O)C[C@H]1C(=O)N(Cc2ccccc2)C[C@@H]1CSC`: the Potency result was “inactive”. Regarding `COc1cc(C(=O)NCc2nnc(SCC(=O)c3ccc(Cl)cc3)o2)cc(OC)c1OC`, the Potency result is “inactive”. For the compound `CCC(=O)N(CCc1ccccc1)Cc1cc2cc(C)ccc2[nH]c1=O`, the Potency result is “inactive”. As for `O=C(c1cc(-c2ccc(Cl)cc2)on1)N1CCN(c2ccccc2)CC1`, the entry is “inactive”; as for `Cn1c(=O)n(C)c2cc(S(=O)(=O)N3CCCc4ccccc43)ccc21`, 8.2 µM (active); as for `CCC(CC)C(=O)N1CCc2cc(OC)c(OC)cc2C1COc1ccc(F)cc1` (stereo unspecified), “inactive”. The result for `CCC(c1nnnn1C1CCCC1)N(Cc1cccs1)Cc1cc2cccc(C)c2[nH]c1=O` (stereo unspecified) reads 23.1 µM (active); that for `COc1ccc(-c2ccc3ncnc(NCc4cccs4)c3c2)cc1OC`, “inactive”. The result for `NCCCNC(=S)NCCCN(Cc1ccc(Cl)cc1)c1ccc(Br)cn1` reads “inactive”.

As for `Cn1c(=O)c2cc(NC(=O)NCCc3cccs3)ccc2n1Cc1cccc(C(F)(F)F)c1`, the Potency entry was “inactive”. For the compound `CN(N=O)c1ccc(C=C2c3ccccc3-c3ccccc32)cc1`, the Potency result was “inactive”. As for `CC(C)(C(=O)N1CCC1(C)C(=O)NS(=O)(=O)c1ccc(Br)cc1)c1ccccc1` (stereo unspecified), the entry is “inactive”; as for `COC(=O)c1ccc2nc(-c3ccccc3)c(Cc3ccc(OC)cc3C)n2c1`, 23.1 µM (active); as for `COc1ccc(N2CCN(C(=O)c3ccc4c(Cl)c5c(nc4c3)CCCC5)CC2)cc1`, “inactive”. The result for `CC(=O)c1ccc(NC(=O)CSc2nc(-c3ccccc3F)nc3c2c(=O)n(C)c(=O)n3C)cc1` reads “inactive”; that for `COc1ccc(-c2noc(CSc3nc4ccc(C)cc4[nH]3)n2)cc1`, “inactive”.

For `Cc1cccc(CN2CCN(C3CN(Cc4cn(Cc5ccccc5F)nn4)S(=O)(=O)C3)CC2)c1` (stereo unspecified), the Potency entry is “inactive”. As for `CCN(CC)Cc1nc2sc(C)c(C)c2c(=O)[nH]1`, the entry is “inactive”; as for `CC(=O)Nc1nonc1-c1nc2ccccc2n1Cc1ccccn1`, “inactive”.

On to `Cc1ccc(N(Cc2ccc(C(=O)Nc3ccccc3C(=O)NCc3ccco3)cc2)S(C)(=O)=O)cc1C`, for which the Potency was 2.06 µM (active).

Take `NS(=O)(=O)c1ccc(CCNC(=O)CCCCCn2c(=O)[nH]c3ccccc3c2=O)cc1`: the Potency result was “inactive”. The result for `Cc1ccc(-c2noc(CCC(=O)Nc3ccccc3N3CCN(C)CC3)n2)cc1` reads 20.6 µM (active); that for `CCCC(=O)N1CCC1(C)C(=O)NCc1ccc(C(C)C)cc1` (stereo unspecified), “inactive”; that for `Nc1c(C(=O)Nc2ccc3c(c2)OCCO3)nnn1Cc1ccccc1`, “inactive”.

For `COc1ccccc1N1CCN(Cc2cc(OC)c3c(c2)OCO3)CC1`, the Potency result is “inactive”. As for `NC(N)=Nc1nc(-c2ccccc2)c2cc(Cl)ccc2n1`, the Potency result was “inactive”.
